The values below come from ChEMBL document CHEMBL3988442, “University of Dundee, Small-Polar-MMV Screening Library” (2021).

Each structure is given as a SMILES string.

In assay [1] the target is T1, Aspartate--tRNA(Asp/Asn) ligase (Mycobacterium tuberculosis (strain ATCC 25618 / H37Rv)) (UniProt P9WFW3). Further: in the data most compounds retested in dose-response had high values.
T1 sequence (whole entry): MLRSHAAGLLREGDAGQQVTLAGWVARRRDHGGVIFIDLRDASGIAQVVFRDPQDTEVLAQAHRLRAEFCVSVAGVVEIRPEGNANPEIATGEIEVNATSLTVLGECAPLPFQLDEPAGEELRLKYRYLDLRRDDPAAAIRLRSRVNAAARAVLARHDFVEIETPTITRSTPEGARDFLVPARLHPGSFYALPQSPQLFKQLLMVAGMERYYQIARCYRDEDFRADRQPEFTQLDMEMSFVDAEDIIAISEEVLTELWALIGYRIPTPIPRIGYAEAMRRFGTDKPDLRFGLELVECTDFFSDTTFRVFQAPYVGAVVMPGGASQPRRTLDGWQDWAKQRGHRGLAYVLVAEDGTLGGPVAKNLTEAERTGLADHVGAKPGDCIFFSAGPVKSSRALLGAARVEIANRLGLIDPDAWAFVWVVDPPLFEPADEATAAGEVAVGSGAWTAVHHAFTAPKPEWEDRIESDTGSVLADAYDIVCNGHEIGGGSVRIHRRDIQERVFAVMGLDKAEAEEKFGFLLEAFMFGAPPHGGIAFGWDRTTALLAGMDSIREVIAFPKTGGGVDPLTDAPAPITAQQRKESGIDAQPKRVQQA
In words: Assay for Asp RNA synthetase-1 from Mycobacterium tuberculosis. The assay is classed as functional. Also on record: scale not given: direction of the effect not stated beside the values. Conditions: 30 µM.

Assay [2] addresses Shiga toxin 2 (Escherichia coli O157:H7) (UniProt P09385+P09386). In words: E. coli 0.157:H7 Shiga Toxin SOP - stx2 screening assay. The assay is classed as functional. Details: scale not given: direction of the effect not stated beside the values. Conditions: 30 µM.

Regarding `Cc1ccccc1CC(=O)N(C)C1CCN(c2ccccn2)CC1`, the Percent Effect in assay [1] was -1.19%; in assay [2] it was 6.11%.

For the compound `CNC(=O)CC1CC2(CCN(Cc3nccs3)CC2)c2ccccc21` (centres undefined), the Percent Effect in assay [1] is -1.76%; in assay [2] it was -4.71%.

On to `O=C(c1cscn1)N1C[C@@H]2C[C@@H](c3nnc(C4CC4)o3)O[C@@H]2C1`, for which the figures for the Percent Effect in assay [1] and in assay [2] were 1.21% and -37.8%, respectively.

On to `COCCCN1CCCN(C(C)c2nc(C3CC3)no2)CC1` (centres undefined), for which the Percent Effect in assay [1] was -9.76%; in assay [2] it was -23.4%.

Regarding `Cc1ccc2cc(C(=O)NCCn3nc4ccccn4c3=O)[nH]c2c1`, the Percent Effect in assay [1] is -5.08%; in assay [2], -70.8%.

As for `CCCc1noc(CN2CCCC2c2ccsc2)n1` (centres undefined), the Percent Effect in assay [1] was -3.91%; in assay [2] it was 0.761%.

For the compound `Cn1cccc1-c1cc(C(=O)N2CCCC2c2cccnc2)[nH]n1` (centres undefined), the results for the Percent Effect in assay [1] and in assay [2] were 2.57% and 4.82%, respectively.

With `NC(=O)C1CCN(Cn2nc(-c3ccccc3)oc2=O)CC1`, the Percent Effect is 9.54% in assay [1] and -53.5% in assay [2].

On to `O=C1C(NCc2nnc3n2CCCC3)CCN1CC(F)(F)F` (centres undefined), for which the results for the Percent Effect in assay [1] and in assay [2] were -0.389% and 1.91%, respectively.

With `c1csc(CN2CCn3c(Cn4cncn4)cnc3C2)n1`, the Percent Effect in assay [1] was -1.25%; in assay [2], -17.5%.

Regarding `Cc1cc(NC(=O)NCC2CCOC2)no1` (centres undefined), the Percent Effect in assay [1] is -7.54%; in assay [2] it was -24.3%.

In the case of `CN(C)CCOCC1CN(CC2CCOCC2)Cc2nnn(C)c21` (centres undefined), the figures for the Percent Effect in assay [1] and in assay [2] were -1.11% and -12.4%, respectively.

Regarding `Cc1n[nH]c(C2CN(CC(=O)NCCc3ccsc3)CCO2)n1` (centres undefined), the Percent Effect in assay [1] is -3.33%; in assay [2] it was 7.26%.

Consider `c1cc(CN2CCCC(c3noc(C4CC4)n3)C2)no1` (centres undefined), for which the Percent Effect is -0.285% in assay [1] and 4.12% in assay [2].

On to `Cc1ccc2oc(C(=O)N3CCCC(n4nc(C)cc4C)C3)cc2n1` (centres undefined), for which the Percent Effect in assay [1] is -3.54%; in assay [2], 1.89%.

With `Cc1nn(C)c2c(NCc3cccnc3)nc(C3CC3)nc12`, the Percent Effect in assay [1] is 8.74%; in assay [2], -7.86%.

`CC(C)CCc1noc(CN2CCCN(C(=O)c3ccco3)CC2)n1`: the values for the Percent Effect in assay [1] and in assay [2] were -1.32% and -9.12%, respectively.

Turning to `O=C(CCc1nccs1)N1CCC(N2CCNC2=O)CC1`, the results for the Percent Effect in assay [1] and in assay [2] were 4.28% and -16.6%, respectively.

Regarding `O=C(c1ccsc1)N1CCOC2(CCN(Cc3cccnc3)CC2)C1`, the Percent Effect in assay [1] is 0.932%; in assay [2] it was -9.41%.

As for `COCCN(Cc1ccoc1)C(=O)c1cccnc1SC`, the Percent Effect in assay [1] was 1.65%; in assay [2], -0.408%.

`O=C(Nc1ccccc1)N1CCn2nnc(COc3cccnc3)c2C1`: the results for the Percent Effect in assay [1] and in assay [2] were 9.35% and -2.97%, respectively.

Turning to `Cc1ccc2c(n1)N(C)CCN(C(=O)NC1CC1)C2`, the Percent Effect in assay [1] is 7.86%; in assay [2], -7.89%.

Regarding `CC(NC(=O)NCC1(N2CCCCC2)CCCCC1)c1nncn1C` (centres undefined), the Percent Effect was -4.55% in assay [1] and 27.5% in assay [2].

Turning to `COc1cc(N2C[C@H]3OCC[C@H]3[C@H](C(=O)NC3CC3)C2)ncn1`, the values for the Percent Effect in assay [1] and in assay [2] were 3.81% and -2.62%, respectively.

On to `O=c1[nH]c2nc(N3CCSCC3)ncc2c(=O)n1-c1cccc(F)c1`, for which the Percent Effect in assay [1] was 13.7%; in assay [2], -14.3%.

In the case of `Cc1cn2nc(N3CCCN(Cc4noc(C)n4)CC3)sc2n1`, the results for the Percent Effect in assay [1] and in assay [2] were -1.65% and 0.184%, respectively.

With `CC(C)NC(=O)N1CCN(S(=O)(=O)C2CC2)CC2(CNC(=O)C2)C1` (centres undefined), the Percent Effect in assay [1] is -2.4%; in assay [2], -12.6%.

With `CCC(C)(C)NC(=O)C1CC(=O)N(CC2CC2)C1` (centres undefined), the Percent Effect in assay [1] was determined as 5.42%; in assay [2], 28.9%.

`Cc1nc(-c2ccccc2)n(CC(=O)NCC(C)C)n1`: the Percent Effect in assay [1] is -3.61%; in assay [2], 22%.

`CN1CCN(C(=O)[C@@H]2CCO[C@@H]3CCN(c4ncccn4)C[C@@H]32)CC1`: the Percent Effect in assay [1] is 5.45%; in assay [2], -16.6%.

As to `CCc1nnsc1C(=O)N1CCCN(Cc2cnn(C)c2)CC1`, the Percent Effect in assay [1] came out at 3.06%; in assay [2], 7.82%.

Take `CC1CCN(C(=O)c2cccc3ncccc23)CC1`: the Percent Effect in assay [1] was -1.51%; in assay [2] it was 5.74%.

With `CCOc1ncccc1C(=O)NCCN(CC)C1CC1`, the Percent Effect in assay [1] is 0.335%; in assay [2], 9.33%.

For the compound `CN(C)C(=O)c1cnc2n1CCN(Cc1ccccc1)C2`, the results for the Percent Effect in assay [1] and in assay [2] were 0.632% and -28%, respectively.

Turning to `Cc1ccc(C2CSCCN2C(=O)c2ccc(C(N)=O)cc2)o1` (centres undefined), the Percent Effect in assay [1] was -1.11%; in assay [2], 8.19%.

For the compound `O=C1COC2(COCCN(Cc3ccsc3)C2)CN1c1ccc(F)cc1` (centres undefined), the results for the Percent Effect in assay [1] and in assay [2] were 2.55% and -4.46%, respectively.

On to `CC(NC(=O)N(C)Cc1ccncc1)c1nncn1C` (centres undefined), for which the figures for the Percent Effect in assay [1] and in assay [2] were -5.91% and -0.749%, respectively.
